# Results from PubChem BioAssay (NCI).
# The panel holds about 83,000 compounds, 20% with a hit somewhere; the sample as a whole holds those more often.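 Each cell line was grown in a 96-well plate and treated with one concentration of compound for 48 hours. Values below 10 were considered active.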 Values without a mark were called inactive. Active and inactive are the calls of the source.
# How the values were obtained:
# Assay in all cases: NCI-60 one-dose screen, 48 h (100 = growth as untreated, 0 = no growth, -100 = all killed)
# Conditions in all cases: 10 µM unless noted
# [1] = system: SK-MEL-2 melanoma
# [2] = system: SN12C renal
# [3] = system: UO-31 renal
# [4] = system: TK-10 renal
# [5] = system: ACHN renal
# [6] = system: CAKI-1 renal
# [7] = system: A498 renal
# [8] = system: CCRF-CEM leukemia
# [9] = system: MOLT-4 leukemia
Structure (SMILES),growth [1],growth [2],growth [3],growth [4],growth [5],growth [6],growth [7],growth [8],growth [9]
CC1=C(C(=O)Nc2ccc(F)cc2)C(c2ccc(Cl)cc2)C2=C(CC(C)(C)CC2=O)N1 (configuration not stated),97.5%,86.7%,64%,113%,94.4%,72.7%,54.4%,78.8%,73.1%
COC1CC(N)C2OC(c3ccccc3)OCC2O1 (configuration not stated),114%,99.3%,97.6%,101%,99.3%,96.8%,111%,93.3%,100%
CCN(CC)CCCC(C)N/C(c1cccc(OC)c1)=c1\c(=O)[nH]n(-c2c3ccccc3nc3ccccc23)c(=O)\c1=C(/NC(C)CCCN(CC)CC)c1cccc(OC)c1 (configuration not stated),-75.2% (active),5.78% (active),-48.5% (active),-23% (active),-61.8% (active),1.65% (active),-85.9% (active),–,-22.7% (active)
Clc1ncnc2scc(C3COc4ccccc4O3)c12 (configuration not stated),107%,86.6%,59.5%,110%,96.2%,-18.7% (active),97%,22.3%,74.7%
CC(=O)c1ccc(-n2c(-c3cc(-c4ccsc4)n[nH]3)n[nH]c2=S)cc1,86.9%,98.3%,89.5%,98%,88.4%,92.7%,111%,–,87.6%
Brc1ccccc1Cn1c(-c2cncs2)nc2ccccc21,95.4%,85.1%,44.9%,82.6%,72.8%,74.4%,71.6%,78%,77.6%
CC1=NC(c2ccc(Cl)cc2)C2=C(N1)/C(=C/c1ccc(Cl)cc1)CCC2 (configuration not stated),98.4%,102%,78.5%,129%,102%,94.7%,102%,78.8%,74.6%
O=[N+]([O-])c1cccc([I+]c2ccccc2)c1,76.1%,52.4%,43.6%,67.5%,63.3%,46%,40.5%,15.8%,12.6%
Cc1cc(NC(=O)C2c3ccccc3C(=O)N(CC(C)C)C2c2cccs2)no1 (configuration not stated),50.7%,-30.9% (active),-89.7% (active),-5.69% (active),0.299% (active),-40.1% (active),113%,-13% (active),16.7%
CCOP(=O)(O)OP(=O)(O)OCC,128%,105%,91.9%,103%,97.6%,94.3%,110%,–,87.1%
CCOC(=O)Nc1ccc2nc(-c3cscn3)[nH]c2c1,32.4%,51.1%,50.9%,63.2%,73.9%,39.3%,41.8%,70.8%,49.9%
COc1ccc2nc(C)cc(Nc3ccccc3O)c2c1,67.7%,-22.9% (active),-56.1% (active),21.2%,-38.9% (active),-0.0846% (active),89.8%,50.7%,87.7%
CC(=O)c1c(O)c(C)c(O)c2c1OC1=CC(=O)/C(=C(/C)N)C(=O)C12C (configuration not stated),94.8%,92.8%,77.8%,99.4%,88.4%,87.1%,74.1%,93.1%,73.3%
NC(=S)N/N=C(/c1cccs1)C1CC1,160%,82.6%,76.2%,124%,83.9%,98.8%,106%,–,29.2%
CCOC(=O)c1ccc(NC(=O)NC2=NCCS2)cc1,76.6%,45.4%,36.5%,97.5%,78.9%,35.3%,-7.64% (active),7.22% (active),19.7%
COc1ccc(C2C=C(c3ccc(Cl)cc3)N=C3SC=CN32)cc1 (configuration not stated),113%,114%,88.5%,118%,107%,101%,104%,88.2%,104%

Structure (SMILES),growth [1],growth [2],growth [3],growth [4],growth [5],growth [6],growth [7],growth [8],growth [9]
Cc1ccc(N2C3c4ccccc4N(S(=O)(=O)c4ccc(C)cc4)C2c2ccccc2N3S(=O)(=O)c2ccc(C)cc2)cc1,111%,94.9%,91.1%,128%,95.2%,100%,97%,89.2%,93.5%
CC(C)COC(=O)NC(C)(C)C,93.1%,110%,95.6%,104%,104%,96.4%,120%,–,85.4%
CC1=C(C(=O)Nc2ccc(F)cc2)C(c2ccc(C)cc2)C2=C(CC(C)(C)CC2=O)N1 (configuration not stated),110%,97%,63.2%,109%,94.7%,69.6%,63.7%,82.8%,85%
Cc1cc(N=Nc2ccc(-c3ccc(N=Nc4ccc(O)c(C(=O)O)c4)cc3)cc2)c(N)c(N=Nc2ccc(C(=O)O)cc2)c1N,91.8%,91%,76.9%,134%,80.3%,86%,101%,–,90.1%
O=C(NCC(c1ccsc1)N1CCCCCC1)c1ccc(C(F)(F)F)cc1 (configuration not stated),94.3%,96.8%,88.1%,94.5%,103%,85%,89.4%,96.2%,78.2%
CCC(=O)NC(O)C(Cl)(Cl)C(C)Cl (configuration not stated),106%,98.8%,91.5%,112%,100%,99.4%,107%,–,108%
COc1cccc(NC(=O)c2c(-c3ccccc3)c(-c3ccccc3)n[nH]c2=O)c1,134%,96.7%,86.7%,120%,94%,86.9%,96.9%,–,67.8%
N#Cc1c(N)c(C(=O)c2ccc3c(c2)OCCO3)n2c1CCCC2,6.49% (active),42.7%,34.4%,39.9%,39%,4.26% (active),38.8%,30.5%,12.3%
CCCCCCCCCCCCCCC(C(=O)OCC)C(=O)OCC,112%,101%,93%,117%,98.3%,90.8%,105%,–,109%
[O-]/[N+](=C\c1ccccc1)CC1(O)CCCCC1,111%,94.5%,96.3%,103%,99.2%,104%,82.9%,101%,106%
CC(C)CC(NC(=O)C(CCCN=C(N)N)NC(=O)OCc1ccccc1)C(=O)NC(CNC(=O)/C=C/c1ccccc1)C(C)C (configuration not stated),113%,99.6%,93%,107%,91.9%,90%,103%,–,97.5%
CCCCCCCCCCCCCC(=S)NCCCC[C@H](NC(=O)OCc1ccccc1)C(=O)Nc1ccccc1,40.5%,27.3%,28.6%,44.2%,24.6%,34.5%,55.4%,27.3%,21.6%
C=CC[C@]1(O)CC[C@H]2[C@@H]3CCc4cc(O)ccc4[C@H]3CC[C@@]21C,90.6%,96.1%,85.7%,107%,94.5%,103%,97.2%,–,62%
CSC1=NC(=Nc2c(C)cccc2C)C2(CCC(C(C)(C)C)CC2)N1c1ccc(Cl)cc1 (configuration not stated),49.9%,42.1%,34.8%,61.3%,34.5%,12%,71.5%,36.9%,23.5%
COc1ccc(C2=CC(c3ccc(OC)cc3Br)N3C=CSC3=N2)cc1 (configuration not stated),109%,57.6%,37.7%,72%,71.4%,–,72.2%,26.9%,36.7%
